This is an account of results in PubChem BioAssay.

Values joined by “and” are separate entries in the source; they are usually repeats but may differ in a detail not shown here. Identical values can stand only once. Active and inactive are the calls of the source.

The test system of assay [1] is Plasmodium falciparum Sir2 (PF13_0152, Sir2A). The assay can be described thus: Plasmodium falciparum Sir2A binding compounds – biochemical, small-molecule microarray, 635 nm fluorescence, primary screen (AID 1098).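 Note: score merges spot fluorescence intensity with its signal-to-noise ratio.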 The conditions noted are these: fluorescence 635 nm, higher = more signal.
Assay [2] is described as follows: probe aDKK1 binding to arrayed compounds – biochemical, biotinylated probe, 635/667 nm fluorescence, primary screen (AID 1099).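 Note: score merges 667nm spot fluorescence with signal to noise across triplicate slides.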 The conditions noted are these: small-molecule microarray, higher = more signal.
Assay [3] can be described thus: probe aCHRDL2 binding to arrayed compounds – biochemical, biotinylated probe, 635/667 nm fluorescence, primary screen (AID 1100). The conditions noted are these: small-molecule microarray, higher = more signal.
Assay [4] is described as follows: change in splice reporter luminescence, either direction, cell-based, HEK293, spliceosome inhibition project, primary screen (AID 1101).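 Note: HEK293 cells carrying a splicing-competent luciferase reporter gene; test concentration not given here.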 As to conditions: HEK293 splicing luciferase reporter, 24 h, higher = more signal, called active from +8 up or from −8 down. On the technique in general: Reporter assays use an easily measured gene product as a stand-in for the process of interest.

Assay [5] deals with Fibroblast growth factor 10 (Homo sapiens) (UniProt O15520). The assay can be described thus: compounds binding fibroblast growth factor 10 – biochemical, small-molecule microarray, 635 nm fluorescence, primary screen (AID 1102). As to conditions: FGF10 binding, fluorescence 635 nm, higher = more signal.
Chain of Fibroblast growth factor 10 (Homo sapiens) (O15520 whole entry, looked up): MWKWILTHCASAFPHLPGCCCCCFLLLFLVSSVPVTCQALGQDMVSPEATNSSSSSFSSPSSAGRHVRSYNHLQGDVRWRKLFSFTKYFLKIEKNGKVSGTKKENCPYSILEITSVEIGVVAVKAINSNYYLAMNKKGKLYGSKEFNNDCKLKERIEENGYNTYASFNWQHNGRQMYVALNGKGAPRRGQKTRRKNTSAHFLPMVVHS
The subject of assay [6] is glycogen synthase kinase-3 (GSK3A per assay name; protocol says GSK3B). The assay can be described thus: compounds binding glycogen synthase kinase-3 – biochemical, small-molecule microarray, 635 nm fluorescence, GSK3A, primary screen (AID 1103). Note: the record names both GSK3A and GSK3B. As to conditions: fluorescence 635 nm, higher = more signal.
The target of assay [7] is Epidermal growth factor receptor (Homo sapiens) (UniProt P00533). Kind of assay: compounds binding epidermal growth factor receptor – biochemical, small-molecule microarray, 635 nm fluorescence, primary screen (AID 1104).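 Note: score merges 667 nm emission intensity with spot signal to noise over triplicate slides.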 The conditions noted are these: EGFR binding, higher = more signal.
Chain of Epidermal growth factor receptor (Homo sapiens) (P00533 whole entry, looked up): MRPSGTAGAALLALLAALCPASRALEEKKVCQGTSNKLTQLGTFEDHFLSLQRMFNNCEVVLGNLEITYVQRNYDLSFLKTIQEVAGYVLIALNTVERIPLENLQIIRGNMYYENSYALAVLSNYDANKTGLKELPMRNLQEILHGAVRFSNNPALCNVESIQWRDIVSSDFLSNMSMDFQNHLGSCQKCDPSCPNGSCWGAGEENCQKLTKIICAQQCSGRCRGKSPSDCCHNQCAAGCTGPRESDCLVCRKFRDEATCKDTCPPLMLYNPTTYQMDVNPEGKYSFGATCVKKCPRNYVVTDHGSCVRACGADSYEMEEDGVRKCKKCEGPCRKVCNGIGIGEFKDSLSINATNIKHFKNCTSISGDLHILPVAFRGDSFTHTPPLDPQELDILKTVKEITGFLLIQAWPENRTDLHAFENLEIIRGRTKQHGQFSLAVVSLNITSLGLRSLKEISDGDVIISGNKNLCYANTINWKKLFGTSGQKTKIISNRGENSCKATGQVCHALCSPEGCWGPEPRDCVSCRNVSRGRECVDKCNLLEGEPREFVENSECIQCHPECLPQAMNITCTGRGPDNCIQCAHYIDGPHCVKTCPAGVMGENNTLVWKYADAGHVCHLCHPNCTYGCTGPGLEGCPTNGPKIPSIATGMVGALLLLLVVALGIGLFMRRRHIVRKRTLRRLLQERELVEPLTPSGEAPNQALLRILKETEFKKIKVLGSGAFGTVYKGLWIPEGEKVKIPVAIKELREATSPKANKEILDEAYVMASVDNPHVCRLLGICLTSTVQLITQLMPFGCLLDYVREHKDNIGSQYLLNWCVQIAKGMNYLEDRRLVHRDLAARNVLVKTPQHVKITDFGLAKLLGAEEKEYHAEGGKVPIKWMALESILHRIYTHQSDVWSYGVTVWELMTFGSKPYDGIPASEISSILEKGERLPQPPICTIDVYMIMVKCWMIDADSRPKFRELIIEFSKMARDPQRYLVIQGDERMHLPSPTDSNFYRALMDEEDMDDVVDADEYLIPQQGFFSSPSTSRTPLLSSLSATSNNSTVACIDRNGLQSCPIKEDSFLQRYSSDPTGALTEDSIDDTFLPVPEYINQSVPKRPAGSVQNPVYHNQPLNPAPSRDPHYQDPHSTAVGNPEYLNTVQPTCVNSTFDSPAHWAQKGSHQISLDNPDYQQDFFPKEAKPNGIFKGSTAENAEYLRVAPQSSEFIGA
For assay [8], the target named is Follistatin-related protein 3 (Homo sapiens) (UniProt O95633). The assay can be described thus: compounds binding follistatin-related protein 3 – biochemical, small-molecule microarray, 635 nm fluorescence, primary screen (AID 1105).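 Note: score merges emission near 667 nm and signal to noise per printed spot across three slides.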 As to conditions: FSTL3 binding, higher = more signal.
Chain of Follistatin-related protein 3 (Homo sapiens) (O95633 whole entry, looked up): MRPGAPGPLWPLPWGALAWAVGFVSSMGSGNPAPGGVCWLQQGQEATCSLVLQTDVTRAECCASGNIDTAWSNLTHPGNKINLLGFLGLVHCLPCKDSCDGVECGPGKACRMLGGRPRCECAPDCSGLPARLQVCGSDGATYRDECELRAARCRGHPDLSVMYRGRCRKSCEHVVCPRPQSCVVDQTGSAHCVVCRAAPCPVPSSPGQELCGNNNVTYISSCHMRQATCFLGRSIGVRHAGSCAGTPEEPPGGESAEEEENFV
Assay [9] has as its target Dickkopf-related protein 1 (Homo sapiens) (UniProt O94907). The assay can be described thus: small molecules binding DKK1 protein – biochemical, small-molecule microarray, 635 nm fluorescence scan, primary screen (AID 1106).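 Note: score merges emission near 667 nm with signal to noise over three replicate slides.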 As to conditions: higher = more signal.
For assay [10], the system named is Inhibin beta A chain (activin A). The assay can be described thus: small molecules binding activin A – biochemical, small-molecule microarray, 635 nm fluorescence scan, primary screen (AID 1107).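 Note: mouse activin A protein probed at 4.33 µg/mL on printed slides; score merges bound-protein fluorescence near 667 nm with spot signal-to-noise.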 As to conditions: INHBA, higher = more signal.
The test system of assay [11] is Human papillomavirus type 1a protein E7 (residues 44-93). Kind of assay: small molecules binding HPV E7 44-93 – biochemical, small-molecule microarray, residues 44-93, 635 nm fluorescence, primary screen (AID 1108).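 Note: E7 fragment applied at 1 µg/mL in TBST for 1 h at 4 C; score combines spot fluorescence with its signal to noise ratio.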 As to conditions: fluorescence 635 nm, higher = more signal.
The nature of assay [12]: hepatitis C replication reporter changes, two-sided – Huh7 cells, luciferase reporter, HCV replication inhibitor project, primary screen (AID 1109).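 Note: huh7 hepatoma cells harbouring a luciferase neomycin HCV replicon reporter; luciferase luminescence as measure of HCV replicon replication; test concentration not given here.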 The conditions noted are these: Huh7 HCV replicon luciferase reporter, 48 h; higher = more signal.
Assay [13] concerns the target Left-right determination factor 2 (Homo sapiens) (UniProt O00292). Kind of assay: small molecules binding LEFTY2 protein – biochemical, small-molecule microarray, 635 nm fluorescence scan, primary screen (AID 1110). As to conditions: higher = more signal.
The target of assay [14] is Calmodulin-1 (Homo sapiens) (UniProt P0DP23). Kind of assay: small molecules binding calmodulin-1 with EGTA – biochemical, small-molecule microarray, Cy5-labelled CALM1, profiling panel (AID 1111).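 Note: labelled calmodulin applied in Tris saline Tween buffer holding calcium plus EGTA and DTT.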 The conditions noted are these: Cy5-CALM1 binding fluorescence, higher = more signal.
Assay [15] shares this target. The assay can be described thus: small molecules binding Ca-loaded calmodulin-1 – biochemical, small-molecule microarray, Cy5-labelled CALM1, plus calcium, artefact control for SMM control-protein annotation, profiling panel (AID 1112).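 Note: score merges spot fluorescence with signal to noise from triplicate slides.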 The conditions noted are these: Cy5-CALM1 binding fluorescence, higher = more signal.
Assay [16] can be described thus: probe aWnt5a binding to arrayed compounds – biochemical, biotinylated probe, 635/667 nm fluorescence, primary screen (AID 1113).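 Note: score merges 667 nm fluorescence intensity with signal-to-noise per printed feature.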 As to conditions: small-molecule microarray, higher = more signal.
Assay [17] is described as follows: probe aShh binding to arrayed compounds – biochemical, biotinylated probe, 635/667 nm fluorescence, primary screen (AID 1114).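 Note: probe is biotin-labelled aShh protein from a stem cell growth factor screen; measures binding of labelled protein to compounds printed on the slide; score merges feature fluorescence at 667 nm with signal-to-noise.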 As to conditions: small-molecule microarray, higher = more signal.
The nature of assay [18]: probe aNog binding to arrayed compounds – biochemical, biotinylated probe, 635/667 nm fluorescence, primary screen (AID 1115).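 Note: probe is biotinylated aNog protein used at 0.15 µg/mL for 1 h at 4 C; z-score combines 667 nm fluorescence of each spot with its signal to noise.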 As to conditions: small-molecule microarray, higher = more signal.
Assay [19] has as its target Torsin-1A-interacting protein 1 (Homo sapiens) (UniProt Q5JTV8). The assay can be described thus: compound microarray binding of lysate hLAP1 – cell lysate, small-molecule microarray, COS7 lysate, 635/667 nm fluorescence, primary screen (AID 1116). As to conditions: 635 nm fluorescence, higher = more signal.
The target in assay [20] is Alpha-bungarotoxin (Bungarus multicinctus) (UniProt P60615). The assay can be described thus: compounds binding labelled alpha-BTX control protein – biochemical, small-molecule microarray, Alexa647 label, 635/667 nm fluorescence, artefact control for SMM control protein annotation, profiling panel (AID 1117). As to conditions: alpha-BTX-A647 binding fluorescence, higher = more signal.
Chain of Alpha-bungarotoxin (Bungarus multicinctus) (P60615 whole entry, looked up): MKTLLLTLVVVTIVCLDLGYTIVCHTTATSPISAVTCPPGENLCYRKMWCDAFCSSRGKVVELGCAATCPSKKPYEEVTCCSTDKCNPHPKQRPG

Chain of Dickkopf-related protein 1 (Homo sapiens) (O94907 whole entry, looked up): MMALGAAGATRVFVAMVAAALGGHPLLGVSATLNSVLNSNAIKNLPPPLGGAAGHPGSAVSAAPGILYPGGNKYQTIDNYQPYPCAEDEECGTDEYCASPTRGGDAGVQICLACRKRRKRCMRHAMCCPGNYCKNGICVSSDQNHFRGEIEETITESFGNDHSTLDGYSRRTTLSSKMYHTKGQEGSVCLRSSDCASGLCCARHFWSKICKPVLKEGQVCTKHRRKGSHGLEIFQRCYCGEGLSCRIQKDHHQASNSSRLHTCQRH
Chain of Torsin-1A-interacting protein 1 (Homo sapiens) (Q5JTV8 whole entry, looked up): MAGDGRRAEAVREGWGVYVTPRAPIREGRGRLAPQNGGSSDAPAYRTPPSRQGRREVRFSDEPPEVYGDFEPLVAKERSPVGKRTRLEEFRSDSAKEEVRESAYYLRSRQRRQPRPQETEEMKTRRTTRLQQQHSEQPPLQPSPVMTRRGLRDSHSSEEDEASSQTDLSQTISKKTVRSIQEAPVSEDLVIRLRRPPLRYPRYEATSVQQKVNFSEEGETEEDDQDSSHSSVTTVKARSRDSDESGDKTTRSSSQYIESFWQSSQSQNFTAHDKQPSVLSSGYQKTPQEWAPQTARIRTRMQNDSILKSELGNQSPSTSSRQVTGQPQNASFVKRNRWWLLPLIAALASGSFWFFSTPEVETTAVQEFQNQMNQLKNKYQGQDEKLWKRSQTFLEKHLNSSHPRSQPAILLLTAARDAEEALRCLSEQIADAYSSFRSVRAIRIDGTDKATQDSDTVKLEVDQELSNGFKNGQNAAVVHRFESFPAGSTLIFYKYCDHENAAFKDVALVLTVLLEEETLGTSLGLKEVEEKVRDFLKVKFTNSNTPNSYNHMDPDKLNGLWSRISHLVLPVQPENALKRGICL
Chain of Left-right determination factor 2 (Homo sapiens) (O00292 whole entry, looked up): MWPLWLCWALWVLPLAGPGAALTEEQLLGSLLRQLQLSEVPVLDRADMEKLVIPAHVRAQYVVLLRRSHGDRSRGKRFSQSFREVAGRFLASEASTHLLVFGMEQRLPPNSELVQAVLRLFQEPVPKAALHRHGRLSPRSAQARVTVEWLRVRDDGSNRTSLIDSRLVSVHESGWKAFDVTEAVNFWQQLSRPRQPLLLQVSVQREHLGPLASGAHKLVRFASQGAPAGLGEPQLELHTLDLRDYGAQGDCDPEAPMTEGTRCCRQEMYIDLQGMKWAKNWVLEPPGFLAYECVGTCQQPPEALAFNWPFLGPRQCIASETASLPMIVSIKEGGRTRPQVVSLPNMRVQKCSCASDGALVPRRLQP

For `COC(=O)[C@@]1(Cc2ccc(OC)cc2)[C@H]2c3cc(C(=O)N(C)C)n(Cc4ccc(O)c(OC)c4)c3C[C@H]2CN1C(=O)c1ccccc1`, the composite z-score in assay [1] is 1.17 and 1.27; in [2] it was 0.714 and 0.773; in assay [3] it was 1.08 and 0.94; in assay [5] it was 0.113 and 1.15; in assay [6], 0.568 and -0.198; in assay [7] it was -0.14 and -0.143. Also, the composite z-score was 0.418 and 0.592 in assay [8]; -0.529 and -0.128 in [9]; 0.876 and 0.416 in assay [10]; 1.31 and 1.43 in assay [11]; -0.3 and -0.586 in assay [13]; 2.32 and 1.21 in assay [14]. In addition, the composite z-score in [15] was 0.88 and 0.206; in assay [16], -0.208 and 0.201; in assay [17], -0.374 and 0.632; in assay [18], 0.231 and 1.94; in [19], 2.63 and 1.12; in assay [20], 0.526 and 0.245. Also, the z-score in assay [4] is -2.55 (inactive) and -2.51 (inactive); in assay [12], -1.33 and -1.83.
On to `COC(=O)[C@@]1(Cc2ccc(F)cc2)[C@H]2c3cc(C(=O)N4CCCC4)n(Cc4c(CO)[nH]cc(C)c4=O)c3C[C@H]2CN1C(=O)c1ccccc1`, for which the composite z-score is 1.47 and 1.53 in assay [1]; 2.17 and -0.115 in assay [2]; 1.29 and 0.955 in assay [3]; 0.822 and 0.461 in assay [5]; -0.252 and 0.368 in assay [6]; 0.704 and -0.2 in assay [7]. The composite z-score in assay [8] is 0.0376 and -0.36; in [9], -0.198 and -0.57; in assay [10] it was 1.02 and 1.31; in assay [11] it was 0.866 and 0.952; in assay [13], -0.0537 and -0.837; in [14], 1.41 and 0.252. Besides, the composite z-score in [15] was 0.249 and 0.299; in [16], 1.02 and 0.132; in assay [17] it was 2.2 and 0.182; in assay [18], 2.71 and 1.27; in assay [19] it was 0.959 and 1.72; in assay [20], 0.234 and -0.124. Also, the z-score in assay [4] is -1.48 (inactive) and -0.107 (inactive); in assay [12], -1.31 and -1.38.
For the compound `CCOC(=O)[C@H](Cc1ccccc1)NC(=O)CCC1CC(OC(=O)NCc2cccc3ccccc23)CC2(CCCC(COC(=O)NCCCN3CCCC3=O)O2)O1` (stereo not given in full), the composite z-score is 0.513 in [1]; -0.104 in assay [2]; -0.517 in assay [3]; 0.447 in assay [5]; 0.901 in [6]; 0.405 in assay [7]. Besides, the composite z-score in assay [8] was 0.804; in [9], 0.866; in [10], -0.0698; in [11], 1.28; in assay [13], 0.752; in [14], 0.394. Also, the composite z-score in assay [15] was -0.267; in [16], -0.2; in [17], -0.279; in assay [18], -0.17; in assay [19], 0.403; in assay [20], 0.552. Moreover, the values for the z-score in [4] and in assay [12] were -1.09 (inactive) and -0.963, respectively.
In the case of `C[C@@H]1CN2[C@@H](CC[C@@H](C)[C@@H]2c2ccc(Br)cc2)C(=O)O1`, the composite z-score is -0.638 and -0.597 in assay [1]; -0.295 and -0.239 in [2]; -0.211 and -0.583 in [3]; -0.0428 and 0.337 in [5]; -0.534 and -0.046 in assay [6]; 0.167 and 0.49 in [7]. For the same compound, the composite z-score in assay [8] is -0.579 and -0.462; in assay [9], 0.313 and 0.233; in assay [10], 0.502 and 0.45; in assay [11], -0.561 and -0.15; in [13], 0.57 and 0.0106; in [14], -0.235 and -0.676. The composite z-score in assay [15] is -0.535 and 0.1; in [16], -0.148 and -0.206; in assay [17], -0.59 and -0.428; in assay [18], 0.0014 and -0.287; in [19], -0.0307 and -0.0763; in assay [20], -0.209 and 0.0857. Further, the z-score in [4] was -0.142 (inactive) and -1.21 (inactive); in [12] it was -0.67 and 1.5.
